In PubChem BioAssay:
The source made the active and inactive calls.

How the values were obtained:
Albumin (Bos taurus) = Albumin (Bos taurus) (UniProt P02769); assay: bovine serum albumin binders on microarray, profiling panel, artefact control for SMM control protein annotation, biochemical, small-molecule microarray, Alexa647 label, 635/667 nm fluorescence (AID 1118); conditions: BSA-A647 binding, fluorescence 635 nm, higher = more signal;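 also: score merges 667 nm emission intensity and signal-to-noise per printed compound spot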
Sequence of Albumin (Bos taurus) (P02769 whole entry, looked up): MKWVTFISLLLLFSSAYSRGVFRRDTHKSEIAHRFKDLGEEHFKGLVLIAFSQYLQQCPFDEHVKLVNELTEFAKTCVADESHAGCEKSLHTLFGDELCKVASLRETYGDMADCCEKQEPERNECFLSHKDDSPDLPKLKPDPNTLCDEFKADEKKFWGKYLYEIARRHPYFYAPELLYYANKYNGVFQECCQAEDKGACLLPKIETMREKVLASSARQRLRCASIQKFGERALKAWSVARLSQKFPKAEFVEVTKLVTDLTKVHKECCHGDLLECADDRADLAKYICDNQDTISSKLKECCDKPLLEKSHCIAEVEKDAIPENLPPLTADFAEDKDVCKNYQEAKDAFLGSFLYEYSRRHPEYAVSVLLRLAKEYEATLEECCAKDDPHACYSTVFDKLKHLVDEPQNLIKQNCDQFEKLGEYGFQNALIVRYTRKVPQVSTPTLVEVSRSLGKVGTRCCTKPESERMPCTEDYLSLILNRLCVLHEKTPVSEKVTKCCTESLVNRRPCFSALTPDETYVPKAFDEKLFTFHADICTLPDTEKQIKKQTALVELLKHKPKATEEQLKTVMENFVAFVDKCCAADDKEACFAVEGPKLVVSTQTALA

[1] = small-molecule microarray binders of probe aXIP, primary screen, biochemical, NeuroSMM set, 635/667 nm fluorescence (AID 1119); conditions: higher = more signal, called active from +8 up or from −8 down;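 also: probe is the protein aXip251-270 applied at 1 µg/mL to compound-printed slides; binding of probe to printed compounds measured as 667 nm fluorescence plus signal to noise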
[2] = small-molecule binders of probe aNOTCH3, primary screen, biochemical, small-molecule microarray, 635/667 nm fluorescence (AID 1120); conditions: higher = more signal;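 also: probe is a biotin-tagged antibody raised against NOTCH3 rather than NOTCH3 protein; score merges spot fluorescence near 667 nm with spot signal to noise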
[3] = small-molecule binders of probe aNOTCH2, primary screen, biochemical, small-molecule microarray, 635/667 nm fluorescence (AID 1121); conditions: higher = more signal;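 also: score merges feature fluorescence read at 667 nm with its signal to noise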
[4] = molecular target: Carbonic anhydrase 2 (Homo sapiens) (UniProt P00918); assay: CAII small-molecule binders, profiling panel, biochemical, small-molecule microarray, Alexa647-labelled CAII (AID 1122); conditions: CAII-A647 binding fluorescence, higher = more signal
[5] = COS7 lysate on small-molecule microarray, probe aHis, 635 nm (AID 1123); conditions: COS7 cell lysate, fluorescence, higher = more signal;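 also: z-score combines 667nm fluorescence intensity with signal-to-noise per printed compound spot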
[6] = compound binding in COS7 lysate, probe aLAP1, primary screen, cell lysate, small-molecule microarray (AID 1124); conditions: probe aLAP1, fluorescence, higher = more signal;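 also: lysate comes from COS7 cells expressing LAP1 and is applied at 0.3 µg/mL; score merges spot fluorescence near 667 nm with signal-to-noise over triplicate slides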
Sam68 (KHDRBS1) = assay: Sam68 small-molecule binders, primary screen, biochemical, small-molecule microarray, 635 nm fluorescence (AID 1125); conditions: small-molecule microarray binding, higher = more signal;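 also: score merges 667 nm channel intensity with signal to noise over triplicate slides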
[7] = system: Chordin-like protein 2 (CHRDL2); assay: CHRDL2 small-molecule binders, primary screen, biochemical, small-molecule microarray, 635 nm fluorescence (AID 1126); conditions: small-molecule microarray binding, fluorescence 635 nm; higher = more signal;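 also: printed compound slides probed with Chrdl2 protein at 4 µg/mL for 1 h at 4 C; score merges 667 nm emission intensity with signal to noise over three replicate slides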
[8] = molecular target: Concanavalin-A (Canavalia ensiformis) (UniProt P02866); assay: ConA small-molecule binders, primary screen, artefact control for SMM control protein annotation, biochemical, small-molecule microarray, Alexa647 label, 635 nm (AID 1127); conditions: ConA-A647 binding fluorescence, higher = more signal;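 also: z combines 667 nm emission intensity with signal-to-noise across three replicate slides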
Sequence of Concanavalin-A (Canavalia ensiformis) (P02866 whole entry, looked up): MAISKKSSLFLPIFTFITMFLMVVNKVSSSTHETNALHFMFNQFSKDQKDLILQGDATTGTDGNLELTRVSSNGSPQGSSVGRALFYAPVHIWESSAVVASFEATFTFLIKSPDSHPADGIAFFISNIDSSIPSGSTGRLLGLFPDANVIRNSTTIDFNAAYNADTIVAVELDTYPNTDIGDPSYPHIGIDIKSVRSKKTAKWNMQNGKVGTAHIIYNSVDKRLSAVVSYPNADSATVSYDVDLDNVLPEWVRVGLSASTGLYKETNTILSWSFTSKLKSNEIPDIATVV

[9] = anti-His antibody binders, primary screen, artefact control for SMM control protein annotation, biochemical, small-molecule microarray, 635 nm fluorescence (AID 1128); conditions: anti-His Alexa647 antibody binding, higher = more signal;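 also: score merges feature fluorescence with signal-to-noise for each printed compound spot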
[10] = system: Human papillomavirus type 1a E7 protein (residues 1-88); assay: HPV1a E7 small-molecule binders, primary screen, biochemical, small-molecule microarray, residues 1-88, 635 nm (AID 1129); conditions: small-molecule microarray binding, fluorescence 635 nm; higher = more signal
[11] = molecular target: Focal adhesion kinase 1 (Homo sapiens) (UniProt Q05397); assay: small-molecule microarray binders of FAK, primary screen, biochemical, 635/667 nm fluorescence, BSA, DTT (AID 1130); conditions: PTK2 binding, 635 nm fluorescence, higher = more signal;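 also: composite of spot emission at 667 nm and signal to noise over triplicate slides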
Sequence of Focal adhesion kinase 1 (Homo sapiens) (Q05397 whole entry, looked up): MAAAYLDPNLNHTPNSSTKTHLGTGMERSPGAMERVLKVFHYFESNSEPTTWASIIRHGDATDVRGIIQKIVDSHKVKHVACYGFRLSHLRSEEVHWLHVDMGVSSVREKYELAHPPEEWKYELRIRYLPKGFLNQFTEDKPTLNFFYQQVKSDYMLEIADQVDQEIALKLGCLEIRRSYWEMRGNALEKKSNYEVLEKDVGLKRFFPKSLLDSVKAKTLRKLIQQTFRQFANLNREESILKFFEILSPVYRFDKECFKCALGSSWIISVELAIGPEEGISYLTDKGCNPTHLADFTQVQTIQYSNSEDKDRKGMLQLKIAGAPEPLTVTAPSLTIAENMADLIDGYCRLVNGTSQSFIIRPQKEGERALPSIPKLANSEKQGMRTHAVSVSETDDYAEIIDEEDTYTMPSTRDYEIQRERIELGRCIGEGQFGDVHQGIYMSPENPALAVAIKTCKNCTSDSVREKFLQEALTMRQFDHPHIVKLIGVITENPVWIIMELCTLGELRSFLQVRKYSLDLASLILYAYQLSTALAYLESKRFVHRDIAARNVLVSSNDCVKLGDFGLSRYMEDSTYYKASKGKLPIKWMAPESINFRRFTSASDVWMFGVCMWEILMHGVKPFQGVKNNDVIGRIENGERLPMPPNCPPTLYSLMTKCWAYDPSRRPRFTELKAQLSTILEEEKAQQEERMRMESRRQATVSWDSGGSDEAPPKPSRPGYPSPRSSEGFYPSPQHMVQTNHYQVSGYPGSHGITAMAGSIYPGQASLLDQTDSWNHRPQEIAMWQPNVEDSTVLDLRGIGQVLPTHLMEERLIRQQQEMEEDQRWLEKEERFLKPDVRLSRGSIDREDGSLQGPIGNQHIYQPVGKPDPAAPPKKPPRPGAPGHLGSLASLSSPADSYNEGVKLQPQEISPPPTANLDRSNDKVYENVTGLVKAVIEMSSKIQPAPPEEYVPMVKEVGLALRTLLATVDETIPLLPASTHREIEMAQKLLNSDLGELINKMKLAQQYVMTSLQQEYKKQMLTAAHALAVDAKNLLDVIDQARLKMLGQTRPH

[12] = system: Fibrinogen (Alexa647-labelled); assay: fibrinogen binders on compound microarrays, profiling panel, artefact control for SMM control-protein annotation, biochemical, small-molecule microarray, 635/667 nm fluorescence (AID 1131); conditions: fibrinogen-A647 binding fluorescence, higher = more signal;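 also: z-score merges 667 nm fluorescence with per-spot signal-to-noise over triplicate slides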
[13] = molecular target: Follistatin (Homo sapiens) (UniProt P19883); assay: follistatin binders on small-molecule microarrays, primary screen, biochemical, small-molecule microarray, 635/667 nm fluorescence (AID 1132); conditions: FST binding, 635 nm fluorescence, higher = more signal
Sequence of Follistatin (Homo sapiens) (P19883 whole entry, looked up): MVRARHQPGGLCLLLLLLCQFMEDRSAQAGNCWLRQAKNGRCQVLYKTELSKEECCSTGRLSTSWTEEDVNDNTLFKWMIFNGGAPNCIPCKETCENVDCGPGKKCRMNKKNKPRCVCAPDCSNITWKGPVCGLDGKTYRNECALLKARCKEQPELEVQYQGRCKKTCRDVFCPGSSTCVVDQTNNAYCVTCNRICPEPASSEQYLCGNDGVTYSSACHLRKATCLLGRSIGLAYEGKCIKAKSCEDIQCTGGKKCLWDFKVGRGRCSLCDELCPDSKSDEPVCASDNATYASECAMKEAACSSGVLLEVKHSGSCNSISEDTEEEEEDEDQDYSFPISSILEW

[14] = molecular target: Fibroblast growth factor 2 (Homo sapiens) (UniProt P09038); assay: FGF2 binders on small-molecule microarrays, primary screen, biochemical, small-molecule microarray, 635/667 nm fluorescence (AID 1133); conditions: small-molecule microarray binding, FGF2, fluorescence 635/667; higher = more signal
Sequence of Fibroblast growth factor 2 (Homo sapiens) (P09038 whole entry, looked up): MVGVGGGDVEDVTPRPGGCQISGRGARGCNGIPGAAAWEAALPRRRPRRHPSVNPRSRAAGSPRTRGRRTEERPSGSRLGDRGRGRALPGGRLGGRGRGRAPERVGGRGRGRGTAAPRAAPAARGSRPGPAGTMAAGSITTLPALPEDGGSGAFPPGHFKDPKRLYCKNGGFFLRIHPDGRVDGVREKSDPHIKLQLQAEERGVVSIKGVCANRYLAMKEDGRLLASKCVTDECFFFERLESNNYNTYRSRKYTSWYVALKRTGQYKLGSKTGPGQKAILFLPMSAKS

[15] = mitochondrial membrane potential change in A549 cells, profiling panel, cell-based, JC-1 fluorescence, basal, 24 h, 100 nL (AID 1138); conditions: higher = more signal;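 also: A549 lung adenocarcinoma cells under basal conditions with no added stimulus; test concentration not given here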
Lefty1 = Lefty1 binders on small-molecule microarrays, primary screen, biochemical, small-molecule microarray, 635/667 nm fluorescence (AID 1139); conditions: small-molecule microarray binding, fluorescence 635/667; higher = more signal
[16] = system: wheat germ agglutinin (Triticum aestivum), Alexa647-labelled; assay: wheat germ agglutinin binders on compound microarrays, profiling panel, artefact control for SMM control-protein annotation, biochemical, small-molecule microarray, 635/667 nm fluorescence (AID 1140); conditions: WGA-A647 binding, 635 nm fluorescence, higher = more signal;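 also: score merges 667 nm feature emission with signal to noise over triplicate slides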
[17] = molecular target: Luciferin 4-monooxygenase (Photinus pyralis) (UniProt P08659); assay: firefly luciferase enzyme inhibitors, primary screen, biochemical, luminescence, purified enzyme, 2006 set (AID 1141); conditions: SteadyGlo luminescence, 30 min, higher = more signal, called active from +8 up or from −8 down;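 also: cell-free assay with purified firefly luciferase at 100 ng per well in PBS; test concentration not given here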
Sequence of Luciferin 4-monooxygenase (Photinus pyralis) (P08659 whole entry, looked up): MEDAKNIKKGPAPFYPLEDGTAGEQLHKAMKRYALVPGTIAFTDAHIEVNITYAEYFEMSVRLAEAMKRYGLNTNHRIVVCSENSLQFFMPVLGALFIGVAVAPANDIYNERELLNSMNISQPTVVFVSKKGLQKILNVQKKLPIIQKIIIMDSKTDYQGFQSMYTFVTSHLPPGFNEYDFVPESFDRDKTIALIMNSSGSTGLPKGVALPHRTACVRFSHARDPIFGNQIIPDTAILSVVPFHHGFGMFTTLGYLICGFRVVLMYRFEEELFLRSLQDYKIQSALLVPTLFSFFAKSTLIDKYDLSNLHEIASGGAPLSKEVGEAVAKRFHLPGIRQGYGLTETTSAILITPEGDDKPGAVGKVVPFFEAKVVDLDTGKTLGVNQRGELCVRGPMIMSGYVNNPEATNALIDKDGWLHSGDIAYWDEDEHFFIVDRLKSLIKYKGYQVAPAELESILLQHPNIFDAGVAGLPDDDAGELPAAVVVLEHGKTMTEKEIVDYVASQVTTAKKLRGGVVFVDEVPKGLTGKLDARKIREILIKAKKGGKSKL

Row | SMILES | composite z-score (Albumin (Bos taurus)) | composite Z-score [1] | composite z-score [2] | composite z-score [3] | composite z-score [4] | composite z-score [5] | composite z-score [6] | composite z-score (Sam68 (KHDRBS1)) | composite z-score [7] | composite z-score [8] | composite z-score [9] | composite z-score [10] | composite z-score [11] | composite z-score [12] | composite z-score [13] | composite z-score [14] | z-score [15] | composite z-score (Lefty1) | composite z-score [16] | z-score [17]
1 | CNS(=O)(=O)c1ccc(C)cc1 | -0.189 | 0.348 (inactive) | -0.185 | -0.0761 | -0.0894 | 0.284 | 0.291 | 0.667 | 1.07 | 0.613 | -0.0728 | 0.668 | -0.163 | -0.212 | 0.884 | 0.917 | 1.55 | 0.39 | 0.0044 | -1.2 (inactive)
2 | [N-]=[N+]=Nc1ccccc1[C@@H]1OC(c2ccc(OCCCO)cc2)=N[C@]1(Cc1ccccc1)C(=O)N1CCOCC1 | 0.309 | -0.174 (inactive) | 0.619 | 0.0117 | 0.312 | 2.23 | 0.115 | 1.31 | 0.0383 | 1.09 | 2.31 | 1.19 | 0.142 | 0.862 | 1.26 | 0.749 | 1.53 | 0.0367 | 0.923 | -5.98 (inactive)
3 | CC(C)NC(=O)[C@@]1(C)c2ccccc2C(=O)N(Cc2cc(C(F)(F)F)cc(C(F)(F)F)c2)[C@H]1c1ccc(CO)cc1 | -0.47 | -0.0197 (inactive) | -0.165 | -0.123 | 0.689 | 2.07 | -0.208 | 0.784 | -1.39 | 0.0957 | -0.229 | 0.272 | 0.0662 | -0.285 | -0.101 | -0.741 | 1.21 | -0.146 | -0.568 | -0.734 (inactive)
4 | CCOC(=O)C[C@H]1[C@H](OC(=O)c2ccccc2-c2ccccc2)[C@@H](NC(=O)CC(C)C)c2cc(OCCCO)ccc2N1C(=O)Cc1ccc(OC)cc1 | 0.401 | 0.692 (inactive) | 0.0708 | -0.118 | -0.132 | 0.761 | -0.201 | 0.488 | 0.246 | 0.482 | -0.272 | 0.149 | -0.0432 | 0.522 | -0.247 | 0.268 | 1.15 | 0.108 | 0.288 | -0.0339 (inactive)
5 | COC(=O)[C@@]1(Cc2ccc(F)cc2)[C@H]2c3cc(C(=O)N(C)C)n(Cc4cc(F)c(F)c(F)c4)c3C[C@H]2CN1C(=O)c1ccccc1 | 0.935 | 0.0144 (inactive) | 0.672 | 0.214 | 0.613 | 2.37 | 0.351 | 1.13 | -0.0618 | 1.13 | 1.13 | 1.21 | 0.538 | 0.711 | 1.02 | -0.0402 | 0.918 | -0.788 | 0.704 | 2.37 (inactive)
